# The campaign covered roughly 410,000 compounds. About 18,000 (4.4%) were called active. Another 7% or so got no clear call; they are omitted. This excerpt belongs to a sample that is enriched for actives. A number with no mark means an inactive call. No stated cut-off is given here; in the data, active means activity change below about -60%; inconclusive means no clear call, values can overlap the other calls; inactive means above about -39%.
# Test: qHTS Assay for inhibitors of the human cytomegalovirus (HCMV)
# Details: HFF cells, HCMV-luciferase reporter, 72 h; at 57.5 µM; hits give low values
# Excerpt: NCGC Assay Overview: Infection with human cytomegalovirus (HCMV) continues to pose significant threats for pregnant women and immunocompromised hosts. HCMV causes serious morbidity and mortality in transplant recipients, and congenital HCMV is the leading infectious cause of mental retardation and deafness in children. In the 1990s, the annual costs associated with the disease burden of congenital CMV were estimated at around $2 billion. A HCMV vaccine is not available yet and HCMV therapies result in intolerable side effects and emergence of drug resistant viruses. […] Towards this goal we have developed and characterized a luciferase HCMV reporter that was initially used in 96 well plates and then optimized to 1536-well plates for utilization in screening of the MLSMR collection, the NGCG diversity collection and the NCGC Pharmaceutical Collection of approved and investigational drugs.
# NCGC Assay Protocol Summary:
# This is a cell-based assay for HCMV inhibition in HFFs cells. The screening used 2 compound doses and the HCMV-luciferase at MOI of 1 PFU/cell. Cells were treated and infected with HCMV. At 72 h post infection cell lysates were collected and luciferase activity was determined using the Glomax-Multi + Detection System (Promega, Madison, WI). Data were normalized to the controls for basal activity (buffer only) and known HCMV inhibitors Salinmoycin.
# 1536-well assay protocol for the assay:
# (1) Add 3 ul CMV/HFF cell culture. 1000 cells/well in DMEM nirmal media.
# (2) Incubate 16 hr at 37C.
# (3) Add 23 nl control compound, 10uM of Salinomycin.
# (4) Add 23 nl compounds in DMSO solution.
# (5) Add 3 ul CMV suspension. Final 1 puf/ul, Virus stock 2000pfu/ul
# (6) Incubate 72 hrs at 37C.
# (7) Add 4 ul OneGlo Luc Reagent.
# (8) Incubate 5 min at room temperature.
# On the % scale 0 is the no-effect control and ±100 the full control effect.
row,SMILES,"activity change, negative = inhibition"
1,COc1ccc(NC(=O)C2Cc3c(-c4cccc(NC(C)=O)c4)ccnc3O2)cc1OC (centres undefined),-67.8% (active)
2,O=C(NCc1ccco1)/C(=C\c1cccc([N+](=O)[O-])c1)NC(=O)c1ccco1,-72% (active)
3,CCc1ccc(C(=O)CC2(O)C(=O)N(CCc3ccccc3)c3ccc(Br)cc32)cc1 (centres undefined),-104% (active)
4,COc1ccc(CNC(=O)c2cc3c(=O)[nH]c4ccccc4c3s2)cc1,-6.89%
5,COc1cccc(NC(=O)C(=O)NCC(c2ccc3c(c2)OCO3)N2CCN(C)CC2)c1 (centres undefined),44%
6,COc1ccc(-c2c(C#Cc3ccccc3)c3ccccc3n2C)cc1,-78.4% (active)
7,O=C(CSCc1c(Cl)cccc1Cl)NN1C(=O)c2ccccc2C1=O,12.2%
8,CCc1nc2c(OCCOc3ccccc3)cccn2c1N(C)C(=O)c1ccccc1F,-30.7%
9,CC(=O)N1CCc2cc(Br)cc(S(=O)(=O)CCC(=O)NCCc3ccc(Cl)cc3)c21,-23.8%
10,COc1cccc(C(CC(=O)NCCN2CCOCC2)NS(=O)(=O)c2ccc(C)cc2)c1OC (centres undefined),-35.5%
11,CCOc1ccc(S(=O)(=O)Nc2ccc3oc4c(c3c2)CC(C)CC4)cc1 (centres undefined),33.8%
12,CCc1ccc(OCC(=O)N2CCN(CC(=O)Nc3ccccc3Cl)CC2)cc1,11.8%
13,CC(C)NC(=O)COCc1cc(-c2ccc3c(c2)OCO3)on1,-102% (active)
14,Cc1ccc(OCCn2c(CNc3ccccc3C)nc3ccccc32)cc1,38%
15,Cc1ncoc1C(=O)N1CCCC(C(=O)c2ccc3c4c(cccc24)CC3)C1 (centres undefined),-68.2% (active)
16,COc1ccc(Br)cc1C1CC(=O)Nc2c1c(C)nn2-c1nc(C)cc(C)n1 (centres undefined),-4.09%
17,Cc1ccc(CN2CCC(CNC(=O)c3cnn(-c4ccc(C)cc4)c3C3CCN(C(=O)OC(C)(C)C)CC3)CC2)cc1,0%
18,COc1ccc(OCC(=O)Nc2cccc(C(=O)OCc3cc(=O)n4nc(C)sc4n3)c2)cc1,47.5%
19,CCc1nnc2c3ccccc3nc(N3CCN(c4ccc(C)cc4C)CC3)n12,2.29%
20,O=C(O)CCc1cccnc1,-25.2%

row,SMILES,"activity change, negative = inhibition"
1,COc1ccc(N2C(=O)C(CC(=O)Nc3ccccc3)N(Cc3ccc(OC)c(OC)c3)C2=O)cc1 (centres undefined),38.3%
2,CN(C)Cc1c(C(=O)N/N=C/c2ccccc2OCc2ccc(F)cc2)nnn1-c1nonc1N,-6.09%
3,COc1cc(C2c3c(oc4ccccc4c3=O)C(=O)N2c2nc(C)c(C)s2)ccc1O (centres undefined),-20.1%
4,CSc1ncccc1C(=O)N1CCCC(CCC(=O)NCc2ccccc2F)C1 (centres undefined),-1.95%
5,Cn1c(=O)sc2cc(NS(=O)(=O)c3ccc(C(C)(C)C)cc3)ccc21,-1.79%
6,CCC(=O)Nc1ccc2nc(SCC(=O)N3CCc4ccccc43)sc2c1,29.6%
7,COCC(C)n1c(C)cc(C(=O)COc2ccc(C)nc2[N+](=O)[O-])c1C (centres undefined),-71.3% (active)
8,CC(Sc1ccc(S(=O)(=O)N2CCN(C)CC2)cn1)C(=O)NC1CCCC(C)C1C (centres undefined),-4.06%
9,COc1cccc(C(=O)NCC(=O)OCc2cc(=O)n3ccsc3n2)c1,8.23%
10,Cc1ccc2nc(NC(=O)c3nc(SCc4ccccc4F)ncc3Cl)sc2c1,16.7%
11,O=C(NCCS(=O)(=O)NCc1ccc(F)cc1)c1ccccc1,-9.67%
12,CSc1nc(C)nc2c1c(=O)n(C)c(=O)n2C,6.36%
13,COc1ccc(CN(Cc2ccco2)S(=O)(=O)c2ccc(S(=O)(=O)N3CCCC3)cc2)cc1,-62% (active)
14,Cc1cccc(-n2c(=O)c3c(c4cc(C)ccc4n3C)n(CC(=O)Nc3ccccc3Cl)c2=O)c1,-1.31%
15,CC1(C(=O)NNC(=S)NCC2CCCO2)CC1(Cl)Cl (centres undefined),-5.76%
16,Cc1ccc(C(NC(=O)C2CCN(CCOc3ccc(Cl)cc3Cl)CC2)c2ccccn2)cc1 (centres undefined),23.2%
17,COc1ccc(S(=O)(=O)c2c(Nc3ccc(C)cc3)sc(C(=O)c3ccc(C)cc3)c2N)cc1,-10.2%
18,CCN1CCN(c2ccc([N+](=O)[O-])cc2C#N)CC1,-36.6%
19,CC1CCN(C(=O)c2cccc(S(=O)(=O)N3CCCc4ccccc43)c2)CC1,-31.3%
20,CCn1cc(C(=O)N(C)Cc2ccccc2)c(=O)c2cc(S(=O)(=O)N3CCCCCC3)ccc21,4.41%

row,SMILES,"activity change, negative = inhibition"
1,CCC(C)(C)c1ccc(Oc2ccc(NC(=O)COC(=O)C3=COCCO3)cc2)cc1,-70.9% (active)
2,COc1ccc(C2C(=O)N(C3CCCCC3)CC(=O)N2Cc2ccccc2Cl)cc1OC (centres undefined),-0.212%
3,CCOc1ccc(NC(=O)C(CC(C)C)N2Cc3ccccc3C2=O)cc1 (centres undefined),9.79%
4,CCOc1ccc(C(CC(=O)O)NC(=O)COc2ccccc2)cc1 (centres undefined),36.3%
5,CCCSc1nc(NCc2ccco2)c2c3c(sc2n1)COC(C)(CC)C3 (centres undefined),-2.99%
6,O=C(Nc1nnc([C@H]2C[C@H](O)[C@@H](CO)O2)s1)c1cccc(Cl)c1,40.2%
7,Cc1ccc(S(=O)(=O)NCCC(=O)OCC(=O)N(C)c2ccccc2)cc1,2.56%
8,CCC(C)N(C(=O)COC(=O)C1C(C(=O)OC)=C(C)NC(C)=C1C(=O)OC)C1CCS(=O)(=O)C1 (centres undefined),-15.8%
9,Cc1onc(-c2ccccc2Cl)c1C(=O)N(Cc1ccc(N(C)C)cc1)C(C)C,-25.9%
10,Cc1cc(C)cc(NC(=O)CSc2oc(-c3ccccc3)nc2S(=O)(=O)c2ccc(Cl)cc2)c1,-2.05%
11,Cc1cc(=O)n2[nH]c(-c3sccc3-n3c(C)ccc3C)cc2n1,-64.1% (active)
12,CC1CCN(C(=O)Cn2c(=O)n(-c3ccc(Cl)cc3)c(=O)c3c4c(sc32)CCC4)CC1,3.05%
13,CC(C)[C@@H](NC(=O)OC(C)(C)C)C(=O)NCC1CCC(C(=O)N[C@@H](Cc2ccccc2)C(=O)O)CC1 (some centres undefined),-17.7%
14,O=C(c1cccs1)c1cn(CCOc2ccc(Cl)cc2)c2ccccc12,-4.55%
15,Cc1ccc(C)c(N2CCN(C(=O)Cn3nc(C)c4sc5ccccc5c4c3=O)CC2)c1,23.4%
16,CC(C)Oc1ccc(/C=N/NC(=O)c2nnn(-c3nonc3N)c2CN(C)C2CCCCC2)cc1,7.96%
17,CCOc1ccc(Br)cc1S(=O)(=O)Nc1cccc(S(=O)(=O)N(CC)CC)c1,14.1%
18,Cn1c(=O)n(C)c(=O)n(CC(=O)N2CCCCC2)c1=O,32.3%
19,Cc1nnc(NC(=O)CSc2nc3c([nH]c4ccccc43)c(=O)n2-c2cccc(Cl)c2)s1,-12.8%

# Source: PubChem BioAssay AID1259415 (National Center for Advancing Translational Sciences (NCATS), 2018)
